Test results: PubChem BioAssay (Tox21)
Activity calls are given as the source filed them. Calls come from the whole dose curve; as a rule, active = well fitted curve in the direction sought with a large enough effect in the repeat runs; inconclusive = weak or mixed curves; inactive = flat fitted curve, though single readings scatter.

Assays:
[1] = qHTS assay to test for compound auto fluorescence at 535 nm (green) in HEK293 cells (AID 720680)
[2] = qHTS assay to test for compound auto fluorescence at 460 nm (blue) in HEK293 cell free culture (AID 720681)
In short: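 Test compounds were pinned into cell-free culture medium (DMEM with 10% FBS) and fluorescence was read directly at Ex/Em 405/460 nm. Signals were expressed as fluorescence equivalents of triamterene, with DMSO vehicle as control.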

[3] = qHTS assay to test for compound auto fluorescence at 535 nm (green) in HEK293 cell free culture (AID 720682)
In short: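 Fluorescein serves as the green reference fluorophore; each compound's intrinsic emission at 535 nm (excitation 485 nm) is reported as an equivalent amount of that dye, measured in serum-containing DMEM without cells.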

[4] = qHTS assay to test for compound auto fluorescence at 590 nm (red) in HEK293 cell free culture (AID 720683)
In short: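 Tox21 10K library compounds were pinned into cell-free DMEM with 10% FBS and fluorescence was read at excitation 540 nm. Activity is expressed as Rose Bengal sodium equivalency.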

[5] = qHTS assay to test for compound auto fluorescence at 590 nm (red) in HepG2 cell free culture (AID 720684)
In short: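 Readout: intrinsic compound fluorescence at 590 nm emission after 540 nm excitation, scaled to Rose Bengal sodium. Matrix was cell-free MEM with 10% FBS; DMSO vehicle wells served as control.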

[6] = qHTS assay to test for compound auto fluorescence at 460 nm (blue) in HepG2 cell free culture (AID 720685)
In short: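 Cell-free plates of MEM plus 10% FBS received 23 nL compound or DMSO vehicle; blue-channel (405/460 nm) intensity scored against triamterene as reference fluorophore.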

[7] = qHTS assay to test for compound auto fluorescence at 535 nm (green) in HepG2 cell free culture (AID 720686)
[8] = qHTS assay to test for compound auto fluorescence at 460 nm (blue) in HepG2 cells (AID 720687)
In short: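 Cells (2,000/well in MEM with 10% FBS) attached overnight at 37 C, then were exposed to compound or DMSO for 1 hr at 37 C, 5% CO2. Fluorescence read at Ex/Em 405/460 nm, expressed as triamterene-equivalent signal.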

Measured: Potency

CCCCCCCCCCCCCC[P+](CCCCCC)(CCCCCC)CCCCCC (tested in a mixture with another compound)
inactive: all assays above

CCN(CC)C(=S)[S-].CCN(CC)C(=S)[S-].[Zn+2]
inactive: all assays above

CCCCCCCCCC[N+](C)(C)CCCCCCCCCC
inactive: all assays above

CC1(C)C(/C=C(\Cl)C(F)(F)F)C1C(=O)OC(C#N)c1cccc(Oc2ccccc2)c1 (stereo unspecified)
inactive: all assays above

CCCN(CCC)c1c([N+](=O)[O-])cc(S(N)(=O)=O)cc1[N+](=O)[O-]
inactive: all assays above

CC(C)(O)c1cnn2c(-c3ccc(F)c(-c4c(F)cccc4C#N)c3)cnc2n1
inactive: all assays above

CC(C)OS(C)(=O)=O
inactive: all assays above

OC(c1ccc(Cl)cc1)(c1ccc(Cl)cc1)C(Cl)(Cl)Cl
inactive: all assays above

C[C@@H]1CC[C@@]2(OC1)O[C@H]1[C@@H](O)[C@H]3[C@@H]4CC[C@H]5C[C@@H](O[C@@H]6O[C@H](CO)[C@H](O[C@@H]7O[C@H](CO)[C@@H](O)[C@H](O[C@@H]8OC[C@@H](O)[C@H](O)[C@H]8O)[C@H]7O[C@@H]7O[C@H](CO)[C@@H](O)[C@H](O[C@@H]8O[C@H](CO)[C@@H](O)[C@H](O)[C@H]8O)[C@H]7O)[C@H](O)[C@H]6O)[C@H](O)C[C@]5(C)[C@H]4CC[C@]3(C)[C@H]1[C@@H]2C
inactive: all assays above

CC1(c2ccc(Oc3ccccc3)cc2)OC(=O)N(Nc2ccccc2)C1=O (stereo unspecified)
inactive: all assays above

COC12CC[C@@]3(C[C@@H]1C(C)(O)C(C)(C)C)[C@H]1Cc4ccc(O)c5c4[C@@]3(CCN1CC1CC1)[C@H]2O5 (stereo partly specified)
inactive: all assays above

COc1ccc(OC)c(CC(C)N)c1 (stereo unspecified)
inactive: all assays above

CC1(C)CN=C(NN=C(/C=C/c2ccc(C(F)(F)F)cc2)/C=C/c2ccc(C(F)(F)F)cc2)NC1
inactive: all assays above

C=CC(=O)OCC(COC(=O)C=C)(COC(=O)C=C)COC(=O)C=C
inactive: all assays above

CC(C)[C@H](C(=O)O[C@H](C#N)c1cccc(Oc2ccccc2)c1)c1ccc(Cl)cc1
inactive: all assays above

COc1cc(C=O)cc2c1[C@H](COC(N)=O)[C@]1(OC(C)=O)ON2C[C@H]2[C@@H]1N2C(C)=O
inactive: all assays above

COP(=S)(OC)Oc1cc(Cl)c(Br)cc1Cl
inactive: all assays above

CC(=O)[O-].CC(=O)[O-].[Hg+2]
inactive: all assays above

COC(=O)N(C(=O)N1CO[C@@]2(C(=O)OC)Cc3cc(Cl)ccc3C2=N1)c1ccc(OC(F)(F)F)cc1
inactive: all assays above

Oc1ccc(C2(c3ccc(O)cc3)CCCCC2)cc1
inactive: all assays above

Oc1ccc(C(=C(Cl)Cl)c2ccc(O)cc2)cc1
inactive: all assays above

ClC(Cl)=C(Cl)Cl
inactive: all assays above
